Consider 37 molecules from PubChem BioAssay (NCI).

Structures are written as SMILES. About 83,000 compounds went through this panel and 20% of them were active in at least one assay; those are over-represented in the sample as a whole.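 How to read the values: 0–100, growth inhibition (40 = 60% inhibited); 0, no net growth; -100 to 0, cell death (-40 = 40% of starting cells died; -100 = all dead).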 Values without a mark were called inactive. Activity calls are given as the source filed them. The calls were made as follows: active = growth percent below 10; inactive = the rest.

The test concerns NCI/ADR-RES ovarian. The experiment in a line: NCI-60 one-dose screen, 48 h (100 = growth as untreated, 0 = no growth, -100 = all killed). The conditions noted are these: 10 µM unless noted.
As for `CCCCCCC(CC#N)(CCC)CCCC` (configuration not stated), the growth was 109%.
The value for `COc1ccc(NC(=O)c2ccccc2-c2ccccc2)c(C(N)=O)c1` was 26.9%; that for `Cc1ccc(-c2csc(N)n2)cc1` was 104%; that for `Cc1nn(-c2ccccc2)c2nc(N)c(C3=NCCO3)nc12` was 101%.
As for `CCCCNCCCN(CCCC)CCCNCCCC`, the figure is 99.9%; as for `C1CCC(C(CC2CCCCN2)C2CCCCC2)CC1` (configuration not stated), 14.3%; as for `Oc1c(Cl)cc(Cl)c(Cl)c1Cc1c(O)c(Cl)cc(Cl)c1Cl`, 3.82% (active).
As for `CSc1nc(Nc2ccc(S(=O)(=O)Nc3ccon3)cc2)c(C#N)c(-c2ccc(Cl)cc2)n1`, the figure is 102%; as for `O=C(Nc1nc2ccc(OC(F)(F)F)cc2s1)c1ccc(F)cc1`, 6.2% (active); as for `COc1cccc(C=Nc2cc(C(C)C)c(O)cc2C)c1O`, 104%.
Consider `COC(=O)[C@H](Cc1cn(C)cn1)NC(=O)[C@H](Cc1ccccc1)NC(=O)Nc1cc(C(F)(F)F)cc(C(F)(F)F)c1`, for which the growth was 4.87% [100 µM] (active).
Consider `Cn1c(N2N=C(c3ccc(Cl)cc3)CC2c2ccccc2)nc(-c2ccccc2)c(C#N)c1=O` (configuration not stated), for which the growth was 82.9%.
As for `NC(=NCCCCCCN=C(N)/N=C(\N)Nc1ccc(Cl)cc1)/N=C(\N)Nc1ccc(Cl)cc1`, the figure is 46.8%.
The value for `Oc1c(N=Nc2nn[nH]n2)ccc2ccccc12` was 96.2%; that for `Cc1ccc(/C=C/C(=O)c2ccc(F)cc2)s1` was 61.7%; that for `CC[N+](CCCCCCCCCC[N+](CC)(c1ccccn1)c1ccccn1)(c1ccccn1)c1ccccn1` was 63.6%.
As for `O=C(c1ccc(N2CCOCC2)cc1[N+](=O)[O-])N1CCOCC1`, the growth is 108%.
The value for `Cc1ccc(-c2c3c(N)nc(-c4ccncc4)nc3nc3c2c(C)nn3-c2ccccc2)cc1` was 46.6%.
As for `COc1cccc(CCN2C(=O)CCC3=C2CCC3=O)c1`, the figure is 104%.
Regarding `CC(=O)c1nn(-c2ccccc2)c(=Nc2ccccc2)cc1C`, the growth was 100%.
The value for `COc1ccc(-c2nc3sc4c(c3c(=O)[nH]2)CCCCCC4)cc1` was 51.2%; that for `CCOC(=O)/C(=C/CC/C(C)=C/CC/C(C)=C/CCc1ccoc1)CC(=O)N1CCCCC1` was 50.6%.
As for `CCCCCCCSc1ncnc2[nH]ncc12`, the figure is 84.6%; as for `CC1CC=CCC1C1OCC(C)(C)CO1` (configuration not stated), 108%; as for `Cc1[nH]c(=O)[nH]c(=O)c1CCSSCCc1c(C)[nH]c(=O)[nH]c1=O`, 104%.
As for `CC(NNC(=S)N1CCCCCC1)c1ccc2ccccc2n1` (configuration not stated), the figure is 20.8%.
Consider `NS(=O)(=O)c1ccc(-n2nc(-c3ccc(Br)cc3)ccc2=O)cc1`, for which the growth was 57% [100 µM].
As for `CCOc1cc(CCNS(=O)(=O)c2ccc(C)cc2)c(C(C)=O)cc1OCC`, the figure is 66.3% [100 µM].
As for `COC(=O)[C@H](Cc1cnc[nH]1)NC(=O)[C@@H](NC(=O)Nc1cc(C(F)(F)F)cc(C(F)(F)F)c1)C(C)C`, the figure is 73.9% [100 µM].
As for `CCCCCCCCCCCCC1CCCC(C)C1` (configuration not stated), the figure is 95.3%.
On to `FC(F)(F)c1ccc(-c2cnc(-c3nn[nH]n3)nc2NC2CCCCCC2)cc1`, for which the growth was 30.8% [50 µM].
The value for `CCCCCc1c(C)[nH]c(/C=C2\N=C(c3ccc[nH]3)C=C2OCc2ccccc2)c1C` was -48.5% [100 µM] (active).
As for `COc1c(Br)cc(C(c2cc(Br)c(OC)c(Br)c2)c2ccccc2C(=O)O)cc1Br`, the figure is 98.8%.
As for `CCOC(=O)C(C(=O)OCC)C1CCCCC1`, the figure is 109%; as for `N#Cc1ncc(-c2ccc(C(F)(F)F)cc2)c(NC2CCCCCC2)n1`, 69.8%.
For `CCCCCCCC[Si](OCC)(OCC)OCC`, the growth was 108%.
The value for `C[C@H]1O[C@@H](O[C@H]2[C@@H](O)C[C@H](O[C@H]3[C@@H](O)C[C@H](O[C@H]4CC[C@]5(C)C6CC[C@]7(C)[C@@H](C8=CC(=O)OC8)CC[C@]7(O)C6CC[C@@H]5C4)O[C@@H]3C)O[C@@H]2C)C[C@H](O)[C@@H]1O` (some centres not stated) was -79.2% (active).
